VACV Venus inh = qHTS for Stage-Specific Inhibitors of Vaccinia Orthopoxvirus: Venus Reporter Primary qHTS; Vaccinia virus Venus reporter expression, fluorescence; Potency, µM (titrated, usually from 36.5 µM), for the others: at the highest dose activity change, negative = inhibition, most hits filed as inhibitors; actives 0.46% (n = 330,000); calls by dose curve; tested in A549 cells; note: potency is the fitted concentration of half-maximal effect; nearly all actives have a fitted effect of over 30% in size
VACV mCherry inh = qHTS for Stage-Specific Inhibitors of Vaccinia Orthopoxvirus: mCherry Reporter Primary qHTS. Vaccinia virus mCherry reporter infection, fluorescence. Potency, µM (doses to about 36.5 µM), without a hit: at the highest dose activity change, negative = inhibition, most hits filed as inhibitors. actives 0.63% (n = 310,000); calls by dose curve; tested in A549 cells; note: potency is the fitted concentration of half-maximal effect; nearly all actives have a fitted effect of over 35% in size
HCV inh = qHTS Assay for Inhibitors of Hepatitis C Virus (HCV). AID 651820, 2012. Huh7.5.1 HCVcc-Cre infection, luciferase reporter, 44 h. Potency, µM (highest dose often 41.8 µM), without a hit: at the top dose activity change, negative = inhibition, actives largely listed as inhibitors. actives 3.4% (n = 340,000); note: potency is the fitted concentration of half-maximal effect
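HCVcc-Cre virus at an moi near 0.5 was added right after compound to cells cultured 4 h from seeding (1,000 cells/well). Luciferase activity was determined 44 h later, 15 min after substrate addition at RT.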
HCMV antiviral = qHTS Assay for inhibitors of the human cytomegalovirus (HCMV). HFF cells, HCMV-luciferase reporter, 72 h; stronger effect = lower value. activity change, negative = inhibition, % at 57.5 µM. actives 4.5% (n = 410,000); in the data active = activity change below about -60%; inconclusive = no clear call, values can overlap the other calls; inactive = above about -39%
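Cell-based, HFFs, 1000 cells/well, 16 h 37C; cpds in DMSO + HCMV-luc, MOI 1 PFU/cell; 72 h 37C; OneGlo luminescence after 5 min RT; norm. to buffer vs Salinomycin 10uM.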
Sm TGR inh = qHTS Assay for the Inhibitors of Schistosoma Mansoni Peroxiredoxins; Schistosoma mansoni thioredoxin glutathione reductase (TGR), Q962Y6; purified TGR, DTNB reduction, TNB absorbance 405 nm; Potency, µM (top dose mostly 114 µM), inactives show top-dose activity change, negative = inhibition, actives largely listed as inhibitors; actives 3% (n = 360,000); AID 485364, 2010; note: potency is the fitted concentration of half-maximal effect; nearly all actives have a fitted effect of over 60% in size
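Kinetic colorimetric format: TGR-catalysed, NADPH-driven DTNB reduction monitored via TNB absorbance. Enzyme dispensed at 20 nM; compound exposure 15 min at room temperature before reaction start.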
FMDV inh = High Throughput Screening for Foot and Mouth Disease Virus Antivirals; Potency, µM (titrated, usually from 57.9 µM), for the others: at the top dose activity change, negative = inhibition, most hits filed as inhibitors; actives 1.2% (n = 410,000); FMDV antiviral cell-based qHTS; calls by dose curve; tested in HEK293T cells; note: read-out not given here; potency is the fitted concentration of half-maximal effect; nearly all actives have a fitted effect of over 45% in size
Starred values were filed as active, the others as inactive; i = inactive; u = inconclusive; x = not tested or not shown; [ ] = remark or other dose. In the library only some 9.3% were active in any assay of this set; here they are far more common. Unless noted, calls come from the whole dose curve; as a rule, active = well fitted curve in the direction sought with a large enough effect; inconclusive = small, poorly fitted or top-dose-only effect, or another doubt; inactive = no such curve, though single readings can be large; an effect the other way counts as inactive or inconclusive. % is set by controls: 0 for no effect and ±100 for the full control effect.

SMILES	VACV Venus inh	VACV mCherry inh	HCV inh	HCMV antiviral	Sm TGR inh	FMDV inh
CCN(CC(=O)NCc1ccc(F)cc1)C(=O)CN1CCN(c2ccccc2OC)CC1	-13%	0%	-28%	24	-8%	-6%
CN(C(=O)CSc1nc2ccc(NC(=O)COc3ccc(Cl)cc3)cc2s1)c1ccccc1	u	u	x	u	-1%	u
C[C@@H]1CN([C@H](C)CO)C(=O)c2cc(NS(=O)(=O)c3ccc(F)cc3)ccc2O[C@@H]1CN(C)Cc1ccc(Cl)c(Cl)c1	10µM*	u	6.3µM*	-19	x	u
Cc1cccc(N2C(=O)NC(=O)/C(=C\C=C\c3ccco3)C2=O)c1	x	x	u	0	u	7.1µM*
O=C1S/C(=C\C=C\c2ccco2)C(=O)N1c1ccccc1	-13%	-10%	2%	-34	45µM*	10%
CC(C)CN1CCN(Cc2ccc(F)cc2Cl)CC1CCO (configuration not stated)	-22%[7.34 µM]	-5%[7.34 µM]	3%	27	2%	-27%
COc1ccc(Br)cc1Cn1nnc(C(=O)Nc2ccc(C)cc2C)c1N	-22%	u	x	-74*	0%	-4%
CCn1c(=O)c(CCC(=O)NCCN2CCOCC2)c(C)c2c(C)nn(-c3cccc(C)c3)c21	-21%[7.34 µM]	i[7.34 µM]	-24%	u	6%	-15%
CN(c1ccccc1)S(=O)(=O)c1cccc(NC(=O)c2ccc(Cl)c([N+](=O)[O-])c2)c1	-20%	i	11µM*	-3	x	32µM*
Cc1ccc(N(C)S(=O)(=O)c2ccc(-c3cc(C)no3)s2)cc1	x	x	u	0	2%	0%
COCCCNCCCOc1ccc(C)cc1Br	2%	-5%	-25%	-63*	-10%	-8%
CC1(C)CC(=O)C2=C(C1)NC(SCC(=O)Nc1ccccc1)=C(C#N)C21CCCCC1	10%	x	u	-27	20%[11.4 µM]	28µM*
Cc1cc(C)c(OCCCCNCc2ccccc2)c(Cl)c1	x	x	11µM*	28	-4%	0%
CCc1ccc(N=C2N=C(N)c3ccccc32)cc1	-9%	i	-18%	85	-2%	u
CCn1c(-c2ccccc2F)nc2cc(C(=O)N3CCNC(=O)C3CC(=O)OC)cc(NC(C)=O)c21 (configuration not stated)	10%	2%	x	x	x	2%
Cc1ccc(C(=O)NCC(=O)Nc2ccncc2)cc1C	-1%	-14%	6%	-74*	-23%	-17%
CCCCn1c(N)c(N(CC(C)C)C(=O)C2=NN(c3ccccc3)C(=O)CC2)c(=O)[nH]c1=O	-6%	-8%	32%	-3	89µM*	-4%
CC(C)(C)NC(=O)/C=C/c1ccc(C(F)(F)F)cc1	-9%	i	-3%	5	8%	28%
COc1ccc(NC(=O)CSc2nnc(-c3ccccc3)n2Cc2ccco2)c(OC)c1	-22%	x	u	52	-21%[11.4 µM]	0%
COc1ccc(/C(C#N)=C/c2cccnc2)cc1	x	x	x	-23	3%	x
Cc1oc(-c2ccc(Cl)cc2)nc1CN1CCCC(C(=O)NCc2ccco2)C1 (configuration not stated)	x	x	13µM*	19	-5%	u
CCOC(=O)c1ccccc1NC(=O)/C=C/C(=O)O	-2%	i	15%	7	u	-23%
COc1cccc(CNC(=O)c2cnc(-c3ccccn3)nc2C(F)(F)F)c1	-1%	-3%	-6%	15	9%	-27%
O=C(NCc1ccco1)[C@@H]1CSC2c3ccccc3C(=O)N21 (some centres not stated)	8%	x	7%	-18	32µM*	5%
Cc1ccc(-c2nnc(NC(=O)c3c(F)cccc3Cl)s2)cc1	-19%	i	9%	6	1%	-15%
O=C(O)c1cccc(N2C(=O)/C(=C/c3ccc(SCc4ccc(Cl)cc4)o3)SC2=S)c1	x	x	7%	u	13µM*	-2%
Brc1ccc(-c2nn3c(-c4ccco4)nnc3s2)o1	x	x	-20%	19	8.9µM*	-5%
O=C(c1ccc2nc(-c3ccco3)c(-c3ccco3)nc2c1)N1CCN(c2ncccn2)CC1	-13%	-24%	-26%	56	10µM*	-24%

From PubChem BioAssay
